# Bioassay records deposited in PubChem by National Center for Advancing Translational Sciences (NCATS).
# KinaseGlo FLuc: Counterscreen for Luciferase (Kinase-Glo TM) Inhibition | Luciferin 4-monooxygenase (Photuris pensylvanica), Q27757 | Kinase-Glo luciferase, ATP luminescence, 8 min | Potency, µM (top dose mostly 38.3 µM), most hits filed as inhibitors | 200,000 compounds, 0.28% hits | AID 1379, 2008; also: nearly all actives have a fitted effect of over 60% in size
#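 Kinase-Glo luciferase light output from ATP and luciferin was measured with 10 uM ATP, within the enzyme's linear range. Buffer: 50 mM imidazole pH 7.2, 50 mM KCl, 7 mM MgCl2, 0.01% Tween 20, 0.05% BSA; luminescence read after 8 min at ambient temperature.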
# SMN2 splice enh: qHTS Assay for Enhancers of SMN2 Splice Variant Expression; 210,000 compounds, 2.8% hits; HEK293 SMN2-luciferase splicing reporter, luminescence, 30-36 h; Potency, µM (titrated, usually from 46.1 µM), hits mostly activators; also: nearly all actives have a fitted effect of over 55% in size
#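 HEK293 cells carry an SMN2 minigene-luciferase reporter in which exon 7 inclusion puts luciferase in frame. Cells were seeded at 2000 cells/well, attached for 10-12 hours, then exposed to compounds for 30-36 hours at 37C before ONE-Glo luminescence.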
# Rab9 promoter act: qHTS Assay for Rab9 Promoter Activators; Huh7 Rab9 promoter-luciferase reporter, luminescence, 24 h; Potency, µM (highest dose often 9.22 µM), most hits filed as activators; 320,000 compounds, 2.8% hits; AID 485297, 2010; also: nearly all actives have a fitted effect of over 60% in size
#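 Huh7 cells stably carrying Rab9 promoter–luciferase reporter, plated 1500 cells/well, compound added after 2 h and incubated 24 h at 37 °C; luciferase luminescence then read after 10 min with detection reagent.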
# NPC1 promoter act: qHTS Assay for NPC1 Promoter Activators; Huh7 NPC1 promoter luciferase reporter, 24 h; Potency, µM (highest dose often 9.22 µM), actives largely listed as activators; 320,000 compounds, 2.4% hits; AID 485313, 2010; also: nearly all actives have a fitted effect of over 60% in size
#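 Luminescence read-out of NPC1 promoter-driven luciferase in stably transfected Huh7 cells; compounds delivered in DMSO and left 24 h at 37C, 5% CO2, qHTS titration format.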
# FLuc counter: qHTS profiling assay for firefly luciferase inhibitor/activator using purifed enzyme and Km concentrations of substrates (counterscreen for miR-21 project); AID 588342, 2011; Luciferin 4-monooxygenase (Photinus pyralis), P08659; purified FLuc, Km substrates, luminescence inhibition; Potency, µM (titrated, usually from 57.5 µM), actives largely listed as inhibitors; 360,000 compounds, 6.9% hits; also: nearly all actives have a fitted effect of over 55% in size
# Target sequence (P08659 whole entry, looked up): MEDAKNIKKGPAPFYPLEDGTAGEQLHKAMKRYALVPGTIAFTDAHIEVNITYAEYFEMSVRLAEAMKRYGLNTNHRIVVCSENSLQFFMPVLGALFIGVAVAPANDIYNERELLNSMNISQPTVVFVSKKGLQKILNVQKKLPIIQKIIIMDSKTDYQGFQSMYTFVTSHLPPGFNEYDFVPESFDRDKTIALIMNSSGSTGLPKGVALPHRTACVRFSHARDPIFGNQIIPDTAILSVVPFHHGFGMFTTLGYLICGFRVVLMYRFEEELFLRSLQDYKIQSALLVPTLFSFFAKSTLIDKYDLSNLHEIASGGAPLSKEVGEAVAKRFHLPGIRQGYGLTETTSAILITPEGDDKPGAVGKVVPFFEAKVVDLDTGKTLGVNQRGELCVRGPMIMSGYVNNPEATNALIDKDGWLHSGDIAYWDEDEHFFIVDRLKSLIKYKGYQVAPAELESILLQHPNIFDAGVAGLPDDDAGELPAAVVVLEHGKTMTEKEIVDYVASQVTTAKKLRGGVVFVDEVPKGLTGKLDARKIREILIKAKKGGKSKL
#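 Biochemical qHTS of compounds, final roughly 60 µM downward over six points, against 10 nM purified firefly luciferase using Km concentrations of substrates (10 uM D-luciferin, 10 uM ATP) in Tris acetate pH 7.5 buffer; luminescence output.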
# Hits are given with their value; i = inactive; ? = inconclusive; nt = no result given; ! = not active in a repeat; [ ] = another dose, or the depositor's remark. Hits are enriched below; roughly 7.3% of the tested compounds scored in any of these assays. Calls follow the shape of the dose curve; as a rule, active = well fitted curve in the direction sought with a large enough effect; inconclusive = small, poorly fitted or top-dose-only effect, or another doubt; inactive = no such curve, though single readings can be large; an effect the other way counts as inactive or inconclusive.
SMILES,KinaseGlo FLuc,SMN2 splice enh,Rab9 promoter act,NPC1 promoter act,FLuc counter
CN(C(=O)CSc1nnc(-c2ccc([N+](=O)[O-])cc2)o1)c1ccccc1,nt,nt,nt,nt,i
Cc1cccc(Cn2ccn(Cc3ccc(Cl)cc3)c(=O)c2=O)c1,nt,nt,nt,nt,i
CCc1cccc(NC(=O)c2cc(S(=O)(=O)N3CCCCCC3)cn2C)c1,nt,nt,nt,nt,i
COc1ccc2nc(-c3ccccc3)cc(C(=O)OCC(=O)N3CC(C)OC(C)C3)c2c1 (centres undefined),nt,nt,i,i,19µM
Cc1cc(C)c2c(N)c(-c3nc4ccccc4[nH]3)sc2n1,i,12.6µM,2.82µM,?,?
COc1ccc2c(c1)C1=NN(/C(C)=C/C(C)=O)C(c3ccc(F)cc3)C1CC2 (centres undefined),i,i,i,i,27µM
COc1ccc(-c2cc(-c3ccc(F)cc3)nc3c2COc2ccc(F)cc2-3)cc1,nt,i,nt,nt,i
O=C(Nc1nc(-c2cccs2)cs1)c1ccc(Cl)s1,i,i,i,i,13.5µM
O=C(Nc1ccc2nc(-c3cccnc3)[nH]c2c1)C1CCCCC1,i,i,i,i,12µM
Cc1ccsc1CN(Cc1ccco1)c1cnc(S(C)(=O)=O)nc1C(=O)Nc1ccc(Cl)cc1,nt,nt,nt,nt,i
COC(=O)c1ccc(C(=O)N=c2sccn2C)cc1,nt,nt,2.8µM,2.8µM,15µM
Clc1ccc(-c2nc3ccccc3[nH]2)cn1,nt,nt,?,?,19µM
O=C(Nc1cccc(C(F)(F)F)c1)c1c(O)c2ccccc2[nH]c1=O,nt,nt,i,i,i
Cc1ccccc1C(=O)n1nc(-c2cccnc2)nc1NCc1ccc(F)cc1,nt,i,nt,nt,i
COc1cccc(/C=N/NC(=O)c2ccc([N+](=O)[O-])cc2Cl)c1O,i,i,i,i,19µM
CCCC(=O)Nc1nc2ccc3nc(C)sc3c2s1,i,?,?,i,?
Cc1ccc(N2CC(NC(=O)c3ccco3)CC2=O)cc1C (centres undefined),nt,nt,nt,nt,i
COc1ccc(OCC2c3cc(OC)c(OC)cc3CCN2C(=O)c2ccc(F)cc2)cc1 (centres undefined),nt,nt,nt,nt,i
NNC(=O)c1cn2ccccc2n1,i,i,i,i,i
Cc1ccc(/C=C/C(=O)c2ccccc(=O)c2O)cc1C,i,i,i,i,?
CCCCN(C)CCNC(=O)c1c2c(nc3ccccc13)C(=O)N(C1CCCCC1)C2,nt,nt,nt,nt,i
COc1cc(/C=N/NC(=O)c2cc(-c3ccccc3)nc3ccccc23)ccc1O,nt,nt,i,i,11µM
O=C1/C(=C/c2cccs2)Cc2ccccc21,nt,nt,i,i,3.8µM
O=C(N/N=C\c1cn(-c2ccccc2)nc1-c1ccccc1)c1ccc2c(c1)OCO2,i,i,i,i,4.78µM
CCc1ncc(/C=C2\C(=O)Nc3ccccc32)[nH]1,nt,nt,?,?,13µM
SMILES,KinaseGlo FLuc,SMN2 splice enh,Rab9 promoter act,NPC1 promoter act,FLuc counter
COc1cccc(NC(=O)Cn2c(=O)n(Cc3ccc4c(c3)OCO4)c(=O)c3oc4ccccc4c32)c1,nt,nt,nt,nt,i
NC1=C2NC=N[C@@H]2N(C/C=C\c2ccccc2)C=N1,i[7.66 µM],i[9.22 µM],nt,nt,nt
CN(C)c1ccc(C(=O)Nc2nc3c(s2)CCCC3)cc1,?,0.63µM,0.32µM,0.45µM,0.24µM
COc1ccccc1OCC(=O)N/N=C1\CCc2ccccc21,i,nt,2.82µM,i,21.3µM
C/C(=C\c1ccc(N)cc1)c1nc2ccccc2[nH]1,nt,nt,2.2µM,2.5µM,3µM
CC(C)n1cc(/C=N/Nc2ccc(C(=O)O)cc2)c2ccccc21,nt,nt,i,i,6.01µM
CCCN1CCN(CCCNC(=O)c2ccc3c(c2)sc2nc(-c4ccc(C)cc4)cn23)CC1,nt,nt,nt,nt,i
Cn1c(=O)n(C)c2cc(N3CCOCC3)c(NC(=O)c3ccc(Cl)cc3)cc21,nt,i,nt,nt,i
COc1ccccc1NC(=O)C(=O)NCC(c1cccnc1)N1CCc2ccccc2C1 (centres undefined),nt,nt,nt,nt,i
CCn1cc(/C=C(\NC(=O)c2ccc(C)cc2)C(=O)NCCCn2ccnc2)c2ccccc21,nt,i,nt,nt,i
Cc1cc(C)c(N=Cc2c(O)c3ccccc3oc2=O)c(C)c1,nt,nt,i,i,3.8µM
O=C(Nc1cccc(NC(=O)c2ccc(-c3ccc(Br)cc3)o2)c1)c1ccco1,i,i,i,i,2.7µM
C/C(=N\Nc1nc(N)cc(Cl)n1)c1cccc([N+](=O)[O-])c1,i,i,i,i,?
Cc1cc(C)cc(NC(=O)Nc2cccc(S(N)(=O)=O)c2)c1,nt,nt,i,i,15µM
CC(=O)c1cc2c(cc1NC(=O)c1ccc(Cl)cc1)OCCO2,nt,nt,i,i,i
O=C(NCCc1ccccc1)c1cnc2ccccn2c1=O,i,4µM,0.56µM,0.89µM,11µM
NC(=O)C1CCN(c2nc(-c3ccc(F)cc3)cs2)CC1,nt,nt,1.4µM!,2.2µM!,i
COc1ccc(NC(=O)Cn2nnc(-c3nc(-c4ccncc4)no3)c2N)cc1OC,nt,nt,nt,nt,i
Nn1c(SCC(=O)Nc2ccc3c(c2)OCCO3)nnc(CCC(=O)O)c1=O,nt,nt,i,i,13µM
CC(C)N(Cc1ccccc1)C(=O)Cn1ncc2c3ccccc3n(Cc3ccccc3)c2c1=O,nt,i,nt,nt,i
O=C(NN1C(=O)/C(=C/c2ccc(O)cc2)SC1=S)c1ccccc1O,nt,nt,i,i,?
Cc1ccc(NC(=O)Cc2c(O)c3ccccc3[nH]c2=O)c(C)c1,nt,nt,i,i,16.9µM
Cc1cccc(NC(=O)COc2ccc(Br)cc2/C=N/O)c1,i,18µM,4µM,4µM,5.4µM
Cc1ccccc1C(=O)NC1CCCCCCC1,nt,nt,2.5µM,2.8µM,12µM
Cc1cccc(OC(=O)CSc2nnc(CNC(=O)c3ccccc3)o2)c1C,nt,nt,nt,nt,i
SMILES,KinaseGlo FLuc,SMN2 splice enh,Rab9 promoter act,NPC1 promoter act,FLuc counter
CCCC(=O)n1nc(-c2ccco2)nc1SCc1ccccc1,i,?,i,i,9.5µM
COc1cccc(/C(C)=N/N=C(\C)c2cccc(OC)c2)c1,nt,nt,3.16µM,?,6.75µM
Cc1cc(C)nc(N/N=C/c2cccc3ccccc23)n1,i,i,i,i,12µM
CC(=O)Nc1ccc(SCc2ncc(-c3ccccc3)o2)cc1,nt,nt,0.71µM,1.4µM,13µM
COc1ccc(NC(=O)N(Cc2nnc3n2CCCCC3)c2ccc(OC)c(Cl)c2)cc1,nt,nt,nt,nt,i
COc1ccc(-c2nc3ccccc3s2)cc1NC(=O)COc1cccc(C)c1,nt,2.8µM,nt,nt,?
O=C(c1cc2c(s1)CCCC2)n1cccn1,i,i,i,i,21µM
Cn1c(/C(C#N)=C(\O)c2cccc(F)c2)nc2ccccc21,nt,nt,i,i,i
CCOc1ccc(C(=O)NCc2nc3cccnc3n2Cc2cccc(OC)c2)cc1,nt,nt,nt,nt,i
Cc1ccc(CNC(=O)CSc2nc3c(sc4ccccc43)c(=O)n2CCCOC(C)C)cc1,nt,nt,nt,nt,i
COC(=O)c1sc(-c2ccc(Cl)cc2)cc1NC(=O)CSCC(=O)O,nt,nt,i,i,13µM
CCC(=O)Nc1ccc(-c2ccc(N3CCC(C)CC3)nn2)cc1,nt,nt,1.4µM,2.8µM,9.5µM
CC(C)(C)C1CCC(C(=O)OCC(=O)Nc2ccc3[nH]c(=O)[nH]c3c2)CC1 (centres undefined),i,i,i,i,i
